# Columns and labels:
# Conditions in all cases: concentration: 1 μM, replicates: in singlicate; n = 1
# [1] = tested on: RPS6KA4(Kin.Dom.1-N-terminal)
# [2] = tested on: RPS6KA4(Kin.Dom.2-C-terminal)
# [3] = tested on: RPS6KA5(Kin.Dom.1-N-terminal)
# [4] = tested on: RPS6KA5(Kin.Dom.2-C-terminal)
# [5] = tested on: T1, RSK1(Kin.Dom.1-N-terminal)
# T1 construct: gene RPS6KA1
# [6] = tested on: T2, RSK1(Kin.Dom.2-C-terminal)
# T2 construct: gene RPS6KA1
# [7] = tested on: T3, RSK2(Kin.Dom.1-N-terminal)
# T3 construct: gene RPS6KA3
# [8] = tested on: T4, RSK2(Kin.Dom.2-C-terminal)
# T4 construct: gene RPS6KA3
# [9] = tested on: T5, RSK3(Kin.Dom.1-N-terminal)
# T5 construct: gene RPS6KA2
# [10] = tested on: T6, RSK3(Kin.Dom.2-C-terminal)
# T6 construct: gene RPS6KA2
# [11] = tested on: T7, RSK4(Kin.Dom.1-N-terminal)
# T7 construct: gene RPS6KA6
# [12] = tested on: T8, RSK4(Kin.Dom.2-C-terminal)
# T8 construct: gene RPS6KA6
# S6K1 = tested on: S6K1
# SBK1 = tested on: SBK1
# SGK2 = tested on: SGK2
# SGK3 = tested on: SGK3
# SGK = tested on: SGK
# SIK2 = tested on: SIK2
# SIK = tested on: SIK
# SLK = tested on: SLK
# 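Also: KINOMEscan kinase panel screen.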
Structure (SMILES),%Inh [1] [%],%Inh [2] [%],%Inh [3] [%],%Inh [4] [%],%Inh [5] [%],%Inh [6] [%],%Inh [7] [%],%Inh [8] [%],%Inh [9] [%],%Inh [10] [%],%Inh [11] [%],%Inh [12] [%],%Inh (S6K1) [%],%Inh (SBK1) [%],%Inh (SGK2) [%],%Inh (SGK3) [%],%Inh (SGK) [%],%Inh (SIK2) [%],%Inh (SIK) [%],%Inh (SLK) [%]
CCOc1nccc(-c2c(-c3ccc(F)cc3)ncn2C2CCNCC2)n1 [SB-249175],8,32,100,0,16,20,52,39,17,20,41,83,16,46,34,12,29,4,2,71
CN(c1ccc2c(c1)nc(NCc1ccccc1)n2C)c1ccnc(Nc2ccc(CS(C)(=O)=O)cc2)n1.Cl [GW811603],7,0,0,0,2,0,0,24,0,23,0,0,0,0,24,0,13,10,9,38
COC(=O)Nc1nc2cc(Oc3ccc(NC(=O)Nc4cccc(SC)c4)cc3)ccc2[nH]1.Cl [GW697999],3,0,15,0,0,0,0,4,7,0,0,0,9,0,0,8,11,0,0,33
Fc1cc(Cl)ccc1Nc1ccnc2cc(-c3ccc(CN4CCOCC4)o3)ccc12 [GW560109],35,0,9,0,6,28,14,44,100,0,0,90.3,26,37,6,0,0,100,97.4,32
O=C(Nc1c(F)cccc1F)c1cc(C(=O)c2ccccc2F)c[nH]1 [GSK1326180],8,0,4,0,5,0,1,24,0,10,1,0,0,52,18,5,11,0,0,0
Cc1ccc(O)cc1Nc1ccnc2cc(-c3ccc(CN4CCCCC4)o3)ccc12 [GW557777],0,9,0,10,0,90.7,0,40,1,29,0,87,0,0,0,0,1,83,97.8,34
CCn1c(-c2nonc2N)nc2c(-c3ccccc3)ncc(OCCCN)c21.O=C(O)C(F)(F)F.O=C(O)C(F)(F)F [GSK260205],0,0,31,8,19,50,80,0,99.7,1,67,90.3,44,9,0,71,1,36,11,99.1
CC(C)c1nc(-c2cccc(NS(=O)(=O)c3c(F)cccc3F)c2)c(-c2ccnc(Nc3ccc(N4CCOCC4)nc3)n2)s1.Cl [GSK1723980],0,0,0,0,83,1,15,0,27,0,0,19,29,20,0,15,34,90.8,99.4,73
O=C1NC(=O)C(c2ccccc2Cl)=C1Nc1cccc(Cl)c1 [SB-342409],16,0,2,0,75,9,19,31,100,0,0,9,7,8,0,5,0,0,5,96.5
CN(C)CCNS(=O)(=O)c1ccc(-c2ccnc3[nH]ccc23)cc1 [GSK977620],30,73,44,68,30,31,60,9,32,21,25,22,32,47,0,32,4,11,14,71
O=C(Nc1n[nH]c2nc(-c3ccccc3O)ccc12)C1CC1 [SB-711880],0,7,0,0,4,0,54,0,11,31,51,28,26,0,31,8,30,58,0,49
CC(C)(C)c1ccc(C(=O)Nc2cn3cc(-n4ccnc4)ccc3n2)cc1,0,22,10,31,0,0,25,0,0,0,29,0,8,0,11,60,2,10,9,6
CN(c1ccc(NC(=O)N2CCN(CCCN3CCOCC3)CC2)cc1)c1ccnc(Nc2ccc(CS(C)(=O)=O)cc2)n1.Cl [GW830899],31,0,0,0,2,1,0,1,0,0,0,0,0,0,0,0,0,9,8,47
CCNC(=O)/C=C/c1n[nH]c2cc(Sc3ccccc3C(=O)NC)ccc12,8,21,4,0,24,15,8,0,8,34,17,24,18,0,0,46,0,55,44,23
Cn1cc(-c2ccc3c(c2)CCN3C(=O)Cc2cc(F)cc(C(F)(F)F)c2)c2c(N)ncnc21 [GSK2635225],0,0,23,6,1,5,0,19,19,0,0,0,9,7,0,8,1,0,0,41
COc1ccc(NC(=O)c2ccoc2)cc1-c1ccc(C(=O)NCC2CC2)cc1 [GW810437],18,0,4,8,0,21,22,0,0,27,8,0,9,48,0,19,25,0,0,0
Cc1ccc(-c2ccc3occ(-c4ccc(S(C)=O)cc4)c3c2)nn1 (stereo not drawn),1,0,22,0,0,0,0,9,0,0,0,0,5,0,0,0,0,7,0,12

Structure (SMILES),%Inh [1] [%],%Inh [2] [%],%Inh [3] [%],%Inh [4] [%],%Inh [5] [%],%Inh [6] [%],%Inh [7] [%],%Inh [8] [%],%Inh [9] [%],%Inh [10] [%],%Inh [11] [%],%Inh [12] [%],%Inh (S6K1) [%],%Inh (SBK1) [%],%Inh (SGK2) [%],%Inh (SGK3) [%],%Inh (SGK) [%],%Inh (SIK2) [%],%Inh (SIK) [%],%Inh (SLK) [%]
O=C(O)C(F)(F)F.O=c1[nH]ccc2nc(N[C@@H]3CCNC3)nc(Nc3cc(Cl)cc(Cl)c3)c12 [GSK2188764],94.6,99.9,65,86,96.7,64,98.3,30,94.8,55,96.3,32,94.3,91.5,96.4,99.5,99.9,54,1,98.9
N#Cc1cnc2cc(-c3cnc(CNCCN4CCOCC4)s3)ccc2c1Nc1ccc(Oc2ccccc2)cc1 [GW664114],41,0,76,28,91.7,32,79,1,78,16,11,14,61,1,0,4,1,16,45,67
Cc1cccc(Nc2nc(NCCN)ncc2C(N)=O)c1 [GSK1292139],12,0,0,29,20,31,46,7,18,1,21,23,14,72,0,8,9,52,19,32
COc1cccc(NC(=O)NCCNc2ccnc(Nc3ccc(F)cc3)n2)c1 [GSK1379879],0,0,0,34,18,0,3,0,3,0,0,0,0,40,12,2,3,4,0,7
CN1CCN(Cc2ccc(NC(=O)Nc3ccc(N(C)c4ccnc(Nc5ccc(CS(C)(=O)=O)cc5)n4)cc3)cc2)CC1.Cl [GW827654],39,16,0,0,75,15,0,46,42,25,6,57,17,0,58,21,53,15,22,97.3
NCCC(NC(=O)c1cc(Br)c(-c2ccnc3[nH]ccc23)s1)c1ccccc1.O=C(O)C(F)(F)F.O=C(O)C(F)(F)F (stereo not drawn) [GSK1307810],44,39,46,46,37,31,44,0,13,0,53,4,48,66,67,64,78,0,0,16
O=C(Nc1n[nH]c2nc(-c3cccc(O)c3)ccc12)C1CC1 [SB-711805],0,51,0,0,0,0,30,0,0,0,52,14,0,4,14,13,28,0,0,48
Cc1ccc(NC(=O)c2ccnc(N3CCCCC3)c2)cc1-c1ccc(C(=O)NCC2CC2)cc1 [GW775610],0,0,0,0,0,100,0,0,16,15,0,39,19,0,5,0,0,0,0,5
Cl.Cl.NCC(NC(=O)c1cc(-c2cccnc2)c(-c2ccnc3[nH]ccc23)s1)c1ccccc1 (stereo not drawn) [GSK1323434],58,0,18,57,61,53,29,40,0,0,0,31,27,42,51,70,27,0,12,32
COc1ccc(C2=C(Nc3cccc(O)c3)C(=O)NC2=O)cc1 [SB-390766],0,0,2,0,32,0,24,96.4,3,21,0,20,17,8,11,9,0,0,0,27
Cc1nn2c(=O)cc(N3CCO[C@H](C)C3)nc2n1Cc1cccc(Cl)c1Cl [GSK2373693],18,39,19,24,0,4,10,5,26,4,0,0,4,89,1,0,0,0,0,4
Cc1ccccc1CC(=O)N1CCc2cc(-c3cn(C)c4ncnc(N)c34)ccc21 [GSK2603346],11,0,20,0,0,4,0,6,24,0,28,10,19,23,2,0,0,0,0,48
Cl.O=C(Nc1ccc(Oc2ccc3[nH]c(NC(=O)c4ccco4)nc3c2)cc1)Nc1cc(C(F)(F)F)ccc1F [GW683134],16,0,14,6,0,16,3,3,54,9,0,13,45,3,14,0,0,0,0,83
Cc1ccc(NC(=O)c2ccc(Cl)c(Cl)c2)cc1-c1ccc(C(=O)Nc2ccncc2)cc1 [GSK1398460],25,0,15,0,24,2,0,22,7,9,0,23,0,15,0,14,0,9,8,29
COC(=O)Nc1nc2ccc(Oc3ccc(CC(=O)Nc4cc(C(F)(F)F)ccc4F)cc3)cc2[nH]1 [GW680903],0,0,1,0,65,4,0,5,4,0,0,9,9,10,4,0,0,0,0,2
Cc1ccc(Nc2ccnc(Nc3ccc(C)c(F)c3)n2)cc1O.Cl [GW582868],0,0,0,21,0,0,0,0,9,0,0,0,0,6,0,0,1,100,0,41
